Inconclusive results are not listed. Calls of active or inactive are those of the source. Rule for the calls, unless noted: active = hit-call score of the fitted dose curve at least 0.9, where 1 is the maximum; inactive = score below 0.9.
What was measured:
[1] = target: human Vitamin D Receptor (VDR), VDR (gene 7421) (UniProt P11473); assay: ATG_VDR_TRANS: Attagene TRANS-FACTORIAL HepG2 Assay for human Vitamin D Receptor (VDR) (AID 2283022; active = hit-call score of the fitted dose curve at least 0.9, where 1 is the maximum)
Chain of human Vitamin D Receptor (VDR), VDR (gene 7421) (P11473 whole entry, looked up, the tested form may be a part): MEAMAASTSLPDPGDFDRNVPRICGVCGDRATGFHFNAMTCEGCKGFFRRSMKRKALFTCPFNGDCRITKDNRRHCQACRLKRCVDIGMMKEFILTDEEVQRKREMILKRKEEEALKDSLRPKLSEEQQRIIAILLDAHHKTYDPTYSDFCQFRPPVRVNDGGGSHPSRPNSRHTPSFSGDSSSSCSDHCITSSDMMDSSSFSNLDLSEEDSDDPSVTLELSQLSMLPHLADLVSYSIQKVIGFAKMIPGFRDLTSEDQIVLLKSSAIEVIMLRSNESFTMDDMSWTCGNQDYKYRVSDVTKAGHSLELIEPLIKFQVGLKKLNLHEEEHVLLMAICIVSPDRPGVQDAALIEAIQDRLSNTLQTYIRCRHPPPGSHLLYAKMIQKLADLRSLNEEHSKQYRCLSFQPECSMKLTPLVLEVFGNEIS
Outline: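 HepG2 cells were transiently transfected with multiple GAL4-UAS reporter units, so signal reflects exogenous chimeric receptor-Gal4 activity. After 24 h compound exposure, reporter mRNA was measured by RT-PCR, fluorescent labelling and capillary electrophoresis, fitted for gain of signal versus DMSO.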

[2] = BSK_3C_SRB: Viability Assessment in the BioMAP Diversity Plus: 3C Assay (AID 2283023); conditions: primary human endothelial cells (HUVEC);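 note: fitted both ways against DMSO so a hit may be signal rise or drop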
Outline: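 Primary human umbilical vein endothelial cells in the 3C system were read 24 h after compound dosing. Total protein was stained with 0.1% sulforhodamine B after 10% TCA fixation and read at 560 nm, with bidirectional fitting against DMSO as baseline.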

[3] = read-out: Matrix Metallopeptidase 1 (MMP1), MMP1 (gene 4312); assay: BSK_BE3C_MMP1: BioMAP Diversity Plus: BE3C Assay for Matrix Metallopeptidase 1 (MMP1) Biomarker Activity (AID 2283024); conditions: primary human bronchial epithelial cells; actives raise or lower the signal
Outline: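 Human primary bronchial epithelial cells (BE3C system) dosed for 24 h; MMP-1 quantified by ELISA. Bidirectional fit against DMSO; cytotoxicity tracked in parallel cultures by SRB total-protein staining.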

[4] = BSK_3C_Vis: BioMAP Diversity Plus: 3C Assay for Morphology Visualization (AID 2283025); conditions: primary human endothelial cells (HUVEC);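 note: fitted both ways so gain or loss versus DMSO counts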;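 for AC50: light microscopy image of cell morphology used as background control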
Outline: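 Human umbilical vein endothelial cell morphology was inspected by light microscopy 24 h after chemical dosing; scored bidirectionally relative to DMSO.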

[5] = read-out: Pselectin, SELP (gene 6403); assay: BSK_4H_Pselectin: BioMAP Diversity Plus: 4H Assay for Pselectin Biomarker Activity (AID 2283026); conditions: primary human endothelial cells (HUVEC); actives raise or lower the signal
Outline: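 Primary human umbilical vein endothelial cells were treated 24 h, and cell-surface P-selectin was then quantified by ELISA. Bidirectional fit versus DMSO; cytotoxicity checked in parallel cultures by SRB total-protein staining.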

[6] = BSK_4H_SRB: Viability Assessment in the BioMAP Diversity Plus: 4H Assay (AID 2283027); conditions: primary human endothelial cells (HUVEC);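 for AC50: curves fitted both ways versus DMSO so AC50 may be loss or gain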
Outline: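 Absorbance at 560 nm of SRB-stained total protein served as the viability read-out in confluent primary human umbilical vein endothelium 24 h after chemical treatment. Curves were fitted bidirectionally against DMSO as negative control.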

[7] = BSK_BE3C_SRB: Viability Assessment in the BioMAP Diversity Plus: BE3C Assay (AID 2283028); conditions: primary human bronchial epithelial cells;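 for AC50: fitted both ways so AC50 may mark signal gain or loss versus DMSO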
Outline: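 Human primary bronchial epithelial cells were exposed to test chemicals for 24 h. Total protein in parallel cultures was then measured by staining with 0.1% sulforhodamine B after 10% TCA fixation, with absorbance read at 560 nm. Activity was fitted bidirectionally against DMSO.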

[8] = read-out: Thrombomodulin, THBD (gene 7056); assay: BSK_3C_Thrombomodulin: BioMAP Diversity Plus: 3C Assay for Thrombomodulin Biomarker Activity (AID 2283029); conditions: primary human endothelial cells (HUVEC); actives raise or lower the signal
Outline: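 Human umbilical vein endothelial cells were exposed to chemicals for 24 h; cell-surface thrombomodulin quantified by ELISA, with bidirectional fitting against DMSO baseline.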

[9] = read-out: Urokinase-type plasminogen activator receptor (uPAR), PLAUR (gene 5329); assay: BSK_4H_uPAR: BioMAP Diversity Plus: 4H Assay for Urokinase-type plasminogen activator receptor (uPAR) Biomarker Activity (AID 2283030); conditions: primary human endothelial cells (HUVEC); actives raise or lower the signal
Outline: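 Primary human umbilical vein endothelial cells were exposed to chemical for 24 h before cell-surface uPAR was quantified by ELISA. Activity was fitted bidirectionally against the DMSO negative control baseline.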

[10] = read-out: Human Leukocyte Antigen - DR isotype (HLADR), HLA-DRA (gene 3122); assay: BSK_BE3C_HLADR: BioMAP Diversity Plus: BE3C Assay for Human Leukocyte Antigen - DR isotype (HLADR) Biomarker Activity (AID 2283032); conditions: primary human bronchial epithelial cells; actives raise or lower the signal
Outline: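 Human primary bronchial epithelial cells (BE3C system) exposed to compound for 24 hours; cell-surface HLA-DR measured by ELISA, fitted bidirectionally relative to DMSO. Total protein by SRB in parallel cultures tracked cytotoxicity.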

[11] = read-out: Vascular cell adhesion molecule 1 (VCAM1), VCAM1 (gene 7412); assay: BSK_4H_VCAM1: BioMAP Diversity Plus: 4H Assay for Vascular cell adhesion molecule 1 (VCAM1) Biomarker Activity (AID 2283033); conditions: primary human endothelial cells (HUVEC); actives raise or lower the signal
Outline: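 Primary human umbilical vein endothelial cells, 4H stimulation system, treated for 24 h; cell-surface VCAM-1 quantified by ELISA. Bidirectional fitting against DMSO; cytotoxicity tracked by SRB total-protein staining in parallel cultures.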

[12] = read-out: Interferon-gamma inducible Protein 10 (IP10), CXCL10 (gene 3627); assay: BSK_BE3C_IP10: BioMAP Diversity Plus: BE3C Assay for Interferon-gamma inducible Protein 10 (IP10) Biomarker Activity (AID 2283034); conditions: primary human bronchial epithelial cells; actives raise or lower the signal
Outline: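 Primary human bronchial epithelial cells, with IP-10 measured by ELISA 24 hours after chemical dosing. Bidirectional fit against DMSO; cytotoxicity checked by SRB total protein staining in parallel cultures.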

[13] = read-out: Monokine induced gamma interferon (MIG), CXCL9 (gene 4283); assay: BSK_BE3C_MIG: BioMAP Diversity Plus: BE3C Assay for Monokine induced gamma interferon (MIG) Biomarker Activity (AID 2283035); conditions: primary human bronchial epithelial cells; actives raise or lower the signal
Outline: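 MIG level was determined by ELISA after 24 h chemical treatment of primary human bronchial epithelial cells. Values were fitted bidirectionally with DMSO as the negative control and activity baseline.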

[14] = read-out: Transforming growth factor beta 1 (TGFb1), TGFB1 (gene 7040); assay: BSK_BE3C_TGFb1: BioMAP Diversity Plus: BE3C Assay for Transforming growth factor beta 1 (TGFb1) Biomarker Activity (AID 2283036); conditions: primary human bronchial epithelial cells; actives raise or lower the signal
Outline: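 Primary human bronchial epithelial cells dosed with chemical; TGF-b1 measured by ELISA 24 h after dosing. Bidirectional curve fitting against DMSO negative control; SRB total-protein staining in parallel cultures gauged cytotoxicity.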

[15] = read-out: Plasminogen activator inhibitor-1 (PAI1), SERPINE1 (gene 5054); assay: BSK_BE3C_PAI1: BioMAP Diversity Plus: BE3C Assay for Plasminogen activator inhibitor-1 (PAI1) Biomarker Activity (AID 2283037); conditions: primary human bronchial epithelial cells; actives raise or lower the signal
Outline: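 Primary human bronchial epithelial cells (BE3C system) exposed 24 h; PAI-1 quantified by ELISA. Parallel sulforhodamine B staining of total protein flags cytotoxicity. Bidirectional fit versus DMSO.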

[16] = read-out: urokinase plasminogen activator (uPA), PLAU (gene 5328); assay: BSK_BE3C_uPA: BioMAP Diversity Plus: BE3C Assay for urokinase plasminogen activator (uPA) Biomarker Activity (AID 2283038); conditions: primary human bronchial epithelial cells; actives raise or lower the signal
Outline: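 Human primary bronchial epithelial cells were exposed to chemical for 24 h, then uPA levels were measured by ELISA. Responses were fitted bidirectionally against DMSO as negative control and baseline. Parallel SRB staining of total protein gauged overt cytotoxicity.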

[17] = read-out: Interleukin-6 (IL6), IL6 (gene 3569); assay: BSK_CASM3C_IL6: BioMAP Diversity Plus: CASM3C Assay for Interleukin-6 (IL6) Biomarker Activity for (AID 2283040); conditions: primary human coronary artery smooth muscle cells; actives raise or lower the signal
[18] = read-out: Tissue plasminogen activator (tPA), PLAT (gene 5327); assay: BSK_BE3C_tPA: BioMAP Diversity Plus: BE3C Assay for Tissue plasminogen activator (tPA) Biomarker Activity (AID 2283041); conditions: primary human bronchial epithelial cells; actives raise or lower the signal
Outline: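 Primary human bronchial epithelial cells in the BE3C system, exposed to compound for 24 h. tPA was quantified by ELISA; DMSO served as baseline, with gain or loss of signal fitted. Cytotoxicity checked in parallel cultures by SRB total-protein staining.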

[19] = read-out: Vascular endothelial growth factor receptor 2 (Homo sapiens) (UniProt P35968); assay: BSK_4H_VEGFRII: BioMAP Diversity Plus: 4H Assay for Vascular endothelial growth factor receptor 2 (VEGFR2) Biomarker Activity (AID 2283031); conditions: primary human endothelial cells (HUVEC); actives raise or lower the signal
Outline: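 Primary human umbilical vein endothelial cells in the BioMAP 4H system were dosed with test chemical, and 24 h later VEGFRII was measured by ELISA. Activity was fitted bidirectionally against DMSO as negative control and baseline.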

[20] = read-out: Urokinase-type plasminogen activator receptor (uPAR), PLAUR (gene 5329); assay: BSK_BE3C_uPAR: BioMAP Diversity Plus: BE3C Assay for Urokinase-type plasminogen activator receptor (uPAR) Biomarker Activity (AID 2283039); conditions: primary human bronchial epithelial cells; actives raise or lower the signal
Outline: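 Primary human bronchial epithelial cells dosed for 24 h; uPAR quantified by ELISA with bidirectional fitting against DMSO. Overt cytotoxicity assessed in parallel cultures by SRB total-protein staining (0.1% SRB, 560 nm).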

Measured: AC50

O=C1OC2(c3cc(Br)c(O)c(Br)c3Oc3c2cc(Br)c(O)c3Br)c2c(Cl)c(Cl)c(Cl)c(Cl)c21
active: [2] 3.57 µM | [3] 0.546 µM | [4] 8.63 µM | [5] 2.19 µM | [6] 3.51 µM | [7] 0.608 µM | [8] 13.2 µM | [9] 1.34 µM | [10] 0.56 µM | [11] 4.23 µM | [12] 0.818 µM | [13] 2.49 µM | [14] 0.587 µM | [15] 0.563 µM | [16] 0.736 µM | [18] 0.744 µM
inactive: [1] | [17]

COC(=O)c1ccc(C)cc1
inactive: [1] | [2] | [3] | [4] | [5] | [6] | [7] | [8] | [9] | [19] | [10] | [11] | [12] | [13] | [14] | [15] | [16] | [20] | [17] | [18]

Cc1ccccc1C=O
inactive: [1]

CC(=O)C(C)=O
inactive: [1]

O=C1CCCCCCCCCCCCCCO1
inactive: [1] | [3] | [19] | [13]
active: [2] 27.1 µM | [4] 14.4 µM | [5] 27.6 µM | [6] 27.4 µM | [7] 9.72 µM | [9] 23.7 µM | [10] 20 µM | [11] 27.4 µM | [12] 12.6 µM | [14] 14.6 µM | [15] 20 µM | [16] 32.7 µM | [20] 20 µM | [17] 31.6 µM | [18] 12.7 µM

COCCOCCOCCOCCOCCO
inactive: [1]

Reference: PubChem BioAssay (EPA / NIEHS)
